# According to PubChem BioAssay:
# “And” between values parts separate entries of the source, which are not always exact repeats. Equal values may be shown once. The source made the active and inactive calls.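 The calls were made as follows, unless noted: active = normalized viability below 100% at a tested concentration; inactive = the rest.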
# Legend:
# [1] = hESC survival regulators, cell-based (AID 493140; call rule not given here;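 also: cells exposed to compounds for four days before counting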); details: human embryonic stem cell survival screen; stronger effect = higher value
# [2] = liver-stage malaria parasite growth inhibition, primary screen, cell-based, HepG2, luciferase luminescence, HepG2 viability (AID 624349; in the data active = parasite load remaining mostly below about 12%, no sharp cut-off; inactive = mostly above about 10%;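 also: 100% = mean of DMSO negative control wells on the same plate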); details: P. berghei liver stage in HepG2, luciferase luminescence, concentration not given here; parasite load remaining: stronger effect = lower value; viability: measured here: HepG2 viability without parasites
# [3] = stimulators of nuclear beta-catenin in C2C12, primary screen, imaging, WNT3A-conditioned medium, mouse C2C12, NPC library (AID 1117326; in the data active = nuclear beta-catenin stimulation mostly above about 4.2%, no sharp cut-off; inactive = mostly below about 10%); details: stronger effect = higher value
# [4] = stimulators of insulin release from INS-1E, primary screen, cell-based, 5 mM glucose, NPC library (AID 1117329;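 active = compound raises insulin release from rat beta cells at 5 mM glucose, no numeric limit stated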); details: rat INS-1E insulin secretion, at 10 µM, stronger effect = higher value
# [5] = growth inhibition of GSK3B-pretreated HCT116 cells – cell-based, CellTiter-Glo, 0.2 to 20 µM (AID 1117336;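 active = compounds lowering colon cancer cell viability after pretreatment blocking the GSK3B kinase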); details: HCT116 viability after GSK3B inhibitor, at 20 µM, stronger effect = higher value
# [6] = inhibition of endothelial tube formation, primary screen, imaging, VEGF stimulated, CD31 staining, tube area, NPC library (AID 1117340;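 active = compound that reduces growth-factor-driven endothelial tube area in a mixed cell culture, no cutoff stated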); details: VEGF-stimulated ADSC/ECFC co-culture, at 10 µM, stronger effect = higher value
# [7] = glucagon-like peptide 1 release enhancers, primary assay, NCI-H716 cell line, NPC library (AID 1117341;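 active = compound raises GLP1 secretion from the human gut endocrine cells, with no numeric limit stated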); details: NCI-H716 cells, at 10 µM, stronger effect = higher value
# [8] = HCT116 colon cancer cell growth inhibition, primary screen, CellTiter-Glo luminescence, NPC library (AID 1117342;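 active = compounds that lower survival of HCT116 colon cancer cells in the luminescence readout, no numeric limit stated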); details: at 20 µM (top of the series)
# [9] = CellTiter-Glo luminescent readout of SW480 viability loss, NPC library primary (AID 1117343;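 active = compounds that lower viability of the colon cancer cells in the luminescence readout, with no numeric limit stated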); details: CellTiter-Glo luminescence; at 20 µM (top of the series) unless noted
# [10] = decreased DLD-1 cellular survival, CellTiter-Glo luminescent readout, NPC compound collection, primary HTS (AID 1117346;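 active = compounds that lower survival of DLD-1 colon cancer cells in the luminescence readout, no cutoff given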); details: DLD-1 viability, CellTiter-Glo luminescence; at 20 µM (top of the series)
# [11] = differential killing of epithelial or mesenchymal cells, primary screen, imaging, PC-3E GFP, TEM4-18 mCherry, co-culture (AID 1345086;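 active = compounds killing one labelled cell type while sparing the other, by normalised counts and ratio limits, not self-fluorescent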;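 as to all read-outs here: cells exposed to compound for 72 h before imaging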;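 as to red/green cell ratio (normalised): normalised mesenchymal count divided by normalised epithelial count so high means epithelial killing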); details: imaging cell counts, at 1 µM; for red/green cell ratio (normalised): actives lie on both sides, counts scaled to control wells, 1 = unselective
# [12] = sensitizers of A549 cells to miR-34 induction, primary screen, imaging, A549 dox-inducible miR-34, nuclei and caspase counts (AID 1347080;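 active = compounds whose cell count with miR-34 switched on is under 0.7 times the count with it off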); details: A549 miR-34 inducible, Hoechst nuclei count, 48 h
# [13] = survival rescue of mitochondrial mutant cells in low glucose, primary screen, MELAS cybrids, Rieske KO mouse fibroblasts, CellTiter-Glo (AID 1508586;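 active = mean z-score across replicates of 1.96 or higher in either the MELAS or the Rieske mutant cell line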;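 also: z relative to plate mean and SD of compound and empty wells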)
# [14] = target: NAD(+) hydrolase SARM1 (Homo sapiens) (UniProt Q6SZW1); assay: SARM1 TIR NADase inhibitors, cell lysate, NAD-Glo luminescence (AID 1508614;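 active = compound whose remaining NAD level is above about 45 nM, limit read from the data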;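 also: higher remaining NAD means stronger inhibition of SARM1 NADase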); details: SAM-TIR HEK293T lysate NADase, at 1 µM, stronger effect = higher value
# [15] = ovarian cancer cell viability with rucaparib, profiling panel, oncology-focused library, rucaparib conditional (AID 1508598); details: patient-derived ovarian cancer cells, CellTiter-Glo viability, 144 h, stronger effect = lower value
# [16] = measured here: epithelial PC-3E GFP cell survival
# [17] = measured here: mesenchymal TEM4-18 mCherry cell survival
# [18] = stronger effect = lower value, cell number ratio, induced over uninduced
# [19] = measured here: relative caspase fold change +Dox/-Dox
# [20] = measured here: total cells with miR-34 induction, stronger effect = lower value
# [21] = measured here: total cells without miR-34 induction
# [22] = MELAS cybrid survival, CellTiter-Glo 48 h, stronger effect = higher value
# [23] = Rieske KO mouse fibroblast survival, CellTiter-Glo 72 h
# Chain of NAD(+) hydrolase SARM1 (Homo sapiens) (Q6SZW1 whole entry, looked up): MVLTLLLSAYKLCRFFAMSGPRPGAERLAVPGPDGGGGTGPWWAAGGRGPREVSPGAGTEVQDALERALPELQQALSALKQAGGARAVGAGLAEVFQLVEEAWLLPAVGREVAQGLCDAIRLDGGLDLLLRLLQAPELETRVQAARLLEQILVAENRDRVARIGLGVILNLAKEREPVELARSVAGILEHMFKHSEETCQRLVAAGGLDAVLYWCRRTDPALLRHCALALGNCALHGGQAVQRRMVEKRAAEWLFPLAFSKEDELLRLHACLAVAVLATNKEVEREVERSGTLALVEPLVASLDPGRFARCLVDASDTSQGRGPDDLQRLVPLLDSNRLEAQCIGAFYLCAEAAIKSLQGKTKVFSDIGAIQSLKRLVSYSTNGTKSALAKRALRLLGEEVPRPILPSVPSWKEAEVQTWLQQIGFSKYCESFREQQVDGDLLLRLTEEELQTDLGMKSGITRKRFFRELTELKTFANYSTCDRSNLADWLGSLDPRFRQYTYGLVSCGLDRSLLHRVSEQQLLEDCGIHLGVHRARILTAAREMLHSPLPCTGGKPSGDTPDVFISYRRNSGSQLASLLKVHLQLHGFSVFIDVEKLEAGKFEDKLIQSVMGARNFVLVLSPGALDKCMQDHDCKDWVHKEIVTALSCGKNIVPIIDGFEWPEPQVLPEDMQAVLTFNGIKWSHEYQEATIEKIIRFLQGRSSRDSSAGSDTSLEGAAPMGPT
compound,measurement,setting,value
Nc1cc(C(Cl)=C(Cl)Cl)c(S(N)(=O)=O)cc1S(N)(=O)=O,survival,[1],8.08 (inactive)
same,parasite load remaining,[2],69.8% (inactive) and 78.4% (inactive) and 58% (inactive)
same,viability,[2],125% and 85.5% and 102%
same,nuclear beta-catenin stimulation,[3]; at 10 µM,3.8% (inactive)
same,nuclear beta-catenin stimulation,"[3]; stimulation, at 2 µM",4.2%
same,insulin secretion stimulation,[4],1.4% (inactive)
same,viability decrease,[5],19% (inactive)
same,tube area decrease,[6],7% (inactive)
same,GLP1 secretion stimulation,[7],12.7% (inactive)
same,inhibition of viability,[8],-3.03% (inactive)
same,viability decrease (inhibition),[9],-22% (inactive)
same,viability decrease (inhibition),[10],4.8% (inactive)
same,red/green cell ratio (normalised),[11],0.84 (inactive)
same,normalised cell number,[11]; [16],1.14
same,normalised cell number,[11]; [17],0.96
same,fold change,[12]; [18],0.893 (inactive) and 0.936 (inactive) and 0.859 (inactive)
same,fold change,[12]; [19],1.43 and 0.803 and 4.71
same,cell count,[12]; [20],8790 and 9570 and 11100
same,cell count,[12]; [21],9850 and 10200 and 12900
same,z-score,[13]; [22],-0.253 (inactive) and -0.139 (inactive)
same,z-score,[13]; [23],0.393 and 0.0455
same,remaining NAD,[14],10 nM (inactive)
COc1ccc2[nH]c(S(=O)Cc3ncc(C)c(OC)c3C)nc2n1 (stereo not given),parasite load remaining,[2],0.57% (active)
same,viability,[2],93%
same,nuclear beta-catenin stimulation,[3]; at 10 µM,5.2% (inactive)
same,nuclear beta-catenin stimulation,"[3]; stimulation, at 2 µM",-0.9%
same,insulin secretion stimulation,[4],4.2% (inactive)
same,viability decrease,[5],16.5% (inactive)
same,tube area decrease,[6],14.1% (inactive)
same,GLP1 secretion stimulation,[7],4.6% (inactive)
same,inhibition of viability,[8],4.9% (inactive)
same,viability decrease (inhibition),[9],-1.6% (inactive)
same,viability decrease (inhibition),[10],4.3% (inactive)
same,red/green cell ratio (normalised),[11],1.06 (inactive)
same,normalised cell number,[11]; [16],1.01
same,normalised cell number,[11]; [17],1.07
same,fold change,[12]; [18],0.835 (inactive)
same,fold change,[12]; [19],1.32
same,cell count,[12]; [20],8340
same,cell count,[12]; [21],9990
same,z-score,[13]; [22],1.95 (inactive) and 1.02
same,z-score,[13]; [23],0.213 and 2.3
same,remaining NAD,[14],77 nM (active)
CN(N=O)C(=O)N[C@@H]1[C@@H](O)[C@H](O)[C@@H](CO)O[C@@H]1O,parasite load remaining,[2],90.3% (inactive) and 138% (inactive) and 42.6% (inactive)
same,viability,[2],97.3% and 74.3% and 97.4%
same,nuclear beta-catenin stimulation,[3]; at 10 µM,0.9% (inactive)
same,nuclear beta-catenin stimulation,"[3]; stimulation, at 2 µM",2.9%
same,insulin secretion stimulation,[4],0.5% (inactive)
same,viability decrease,[5],-5.6% (inactive)
same,tube area decrease,[6],10.3% (inactive)
same,GLP1 secretion stimulation,[7],0.8% (inactive)
same,inhibition of viability,[8],-6.13% (inactive)
same,viability decrease (inhibition),[9],42% (inactive)
same,viability decrease (inhibition),[10],-37.7% (inactive)
same,red/green cell ratio (normalised),[11],1.14 (inactive)
same,normalised cell number,[11]; [16],0.95
same,normalised cell number,[11]; [17],1.08
same,fold change,[12]; [18],0.837 (inactive) and 0.877 (inactive)
same,fold change,[12]; [19],1.24 and 1.12
same,cell count,[12]; [20],8550 and 11000
same,cell count,[12]; [21],10200 and 12600
same,z-score,[13]; [22],0.426 (inactive)
same,z-score,[13]; [23],0.385
same,viability,"[15]; at 0.000305 µM, OCI-C5x cells, with rucaparib 10 µM, 100% = cells with rucaparib alone",107% (inactive)
same,viability,"[15]; at 0.000305 µM, OCI-C5x cells, without rucaparib",111% (inactive)
same,viability,"[15]; at 0.000305 µM, OCI-P5x cells, with rucaparib 20 µM, 100% = cells with rucaparib alone",108% (inactive)
same,viability,"[15]; at 0.000305 µM, OCI-P5x cells, without rucaparib",121% (inactive)
same,viability,"[15]; at 0.00122 µM, OCI-C5x cells, with rucaparib 10 µM, 100% = cells with rucaparib alone",110% (inactive)
same,viability,"[15]; at 0.00122 µM, OCI-C5x cells, without rucaparib",114% (inactive)
same,viability,"[15]; at 0.00122 µM, OCI-P5x cells, with rucaparib 20 µM, 100% = cells with rucaparib alone",101% (inactive)
same,viability,"[15]; at 0.00122 µM, OCI-P5x cells, without rucaparib",115% (inactive)
same,viability,"[15]; at 0.00488 µM, OCI-C5x cells, with rucaparib 10 µM, 100% = cells with rucaparib alone",102% (inactive)
same,viability,"[15]; at 0.00488 µM, OCI-C5x cells, without rucaparib",121% (inactive)
same,viability,"[15]; at 0.00488 µM, OCI-P5x cells, with rucaparib 20 µM, 100% = cells with rucaparib alone",97.2% (active)
same,viability,"[15]; at 0.00488 µM, OCI-P5x cells, without rucaparib",113% (inactive)
same,viability,"[15]; at 0.0195 µM, OCI-C5x cells, with rucaparib 10 µM, 100% = cells with rucaparib alone",111% (inactive)
same,viability,"[15]; at 0.0195 µM, OCI-C5x cells, without rucaparib",114% (inactive)
same,viability,"[15]; at 0.0195 µM, OCI-P5x cells, with rucaparib 20 µM, 100% = cells with rucaparib alone",100% (inactive)
same,viability,"[15]; at 0.0195 µM, OCI-P5x cells, without rucaparib",116% (inactive)
same,viability,"[15]; at 0.0781 µM, OCI-C5x cells, with rucaparib 10 µM, 100% = cells with rucaparib alone",106% (inactive)
same,viability,"[15]; at 0.0781 µM, OCI-C5x cells, without rucaparib",122% (inactive)
same,viability,"[15]; at 0.0781 µM, OCI-P5x cells, with rucaparib 20 µM, 100% = cells with rucaparib alone",104% (inactive)
same,viability,"[15]; at 0.0781 µM, OCI-P5x cells, without rucaparib",112% (inactive)
same,viability,"[15]; at 0.313 µM, OCI-C5x cells, with rucaparib 10 µM, 100% = cells with rucaparib alone",106% (inactive)
same,viability,"[15]; at 0.313 µM, OCI-C5x cells, without rucaparib",126% (inactive)
same,viability,"[15]; at 0.313 µM, OCI-P5x cells, with rucaparib 20 µM, 100% = cells with rucaparib alone",98.9% (active)
same,viability,"[15]; at 0.313 µM, OCI-P5x cells, without rucaparib",113% (inactive)
same,viability,"[15]; at 1.25 µM, OCI-C5x cells, with rucaparib 10 µM, 100% = cells with rucaparib alone",97.9% (active)
same,viability,"[15]; at 1.25 µM, OCI-C5x cells, without rucaparib",109% (inactive)
same,viability,"[15]; at 1.25 µM, OCI-P5x cells, with rucaparib 20 µM, 100% = cells with rucaparib alone",87.8% (active)
same,viability,"[15]; at 1.25 µM, OCI-P5x cells, without rucaparib",105% (inactive)
same,viability,"[15]; at 5 µM, OCI-C5x cells, with rucaparib 10 µM, 100% = cells with rucaparib alone",103% (inactive)
same,viability,"[15]; at 5 µM, OCI-C5x cells, without rucaparib",101% (inactive)
same,viability,"[15]; at 5 µM, OCI-P5x cells, with rucaparib 20 µM, 100% = cells with rucaparib alone",87.3% (active)
same,viability,"[15]; at 5 µM, OCI-P5x cells, without rucaparib",98.1% (active)
